Structures are written as SMILES. “And” between values parts separate entries of the source, which are not always exact repeats. Identical values can stand only once. Out of some 5,600 compounds screened, about 150 (2.7%) showed an effect of 50% or more. Many of the other results were omitted from the sample, so strong results are more common in it than they were.

A word on the inhibition: it is the drop in the measured response relative to a control, in per cent.

The experiment concerns the target T1, Protein deacetylase HDAC6 (Homo sapiens) (UniProt Q9UBN7).
T1 sequence (whole entry): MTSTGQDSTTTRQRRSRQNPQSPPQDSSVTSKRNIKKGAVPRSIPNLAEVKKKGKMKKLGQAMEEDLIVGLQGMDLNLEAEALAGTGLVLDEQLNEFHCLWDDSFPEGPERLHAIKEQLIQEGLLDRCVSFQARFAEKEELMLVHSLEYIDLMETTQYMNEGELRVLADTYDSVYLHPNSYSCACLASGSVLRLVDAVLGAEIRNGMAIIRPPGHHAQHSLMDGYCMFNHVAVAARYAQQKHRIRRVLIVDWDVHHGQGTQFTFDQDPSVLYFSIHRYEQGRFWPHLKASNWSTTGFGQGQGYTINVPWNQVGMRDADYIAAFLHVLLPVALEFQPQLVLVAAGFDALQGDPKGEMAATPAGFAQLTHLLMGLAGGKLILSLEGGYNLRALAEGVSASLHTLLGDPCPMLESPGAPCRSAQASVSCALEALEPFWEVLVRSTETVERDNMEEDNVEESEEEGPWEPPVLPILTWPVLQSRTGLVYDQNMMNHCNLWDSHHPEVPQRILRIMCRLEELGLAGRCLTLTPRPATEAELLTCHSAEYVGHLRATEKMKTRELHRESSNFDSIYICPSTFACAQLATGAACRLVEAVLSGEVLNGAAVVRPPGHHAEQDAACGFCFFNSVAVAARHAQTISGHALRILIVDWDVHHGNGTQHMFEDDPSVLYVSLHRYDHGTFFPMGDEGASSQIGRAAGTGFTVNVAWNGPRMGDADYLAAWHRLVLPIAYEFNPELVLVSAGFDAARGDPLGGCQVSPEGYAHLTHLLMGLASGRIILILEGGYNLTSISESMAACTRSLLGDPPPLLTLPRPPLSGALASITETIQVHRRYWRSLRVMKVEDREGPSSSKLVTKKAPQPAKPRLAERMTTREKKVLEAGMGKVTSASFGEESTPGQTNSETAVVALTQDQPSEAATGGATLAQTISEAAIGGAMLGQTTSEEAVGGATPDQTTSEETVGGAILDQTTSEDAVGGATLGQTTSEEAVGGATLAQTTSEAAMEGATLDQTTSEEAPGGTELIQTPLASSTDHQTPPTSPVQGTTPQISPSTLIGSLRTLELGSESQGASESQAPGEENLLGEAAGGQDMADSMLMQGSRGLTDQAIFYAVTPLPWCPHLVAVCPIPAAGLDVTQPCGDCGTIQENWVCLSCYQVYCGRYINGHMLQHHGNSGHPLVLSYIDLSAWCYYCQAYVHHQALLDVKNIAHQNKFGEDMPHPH
Particulars: at 10 µM.
As for `Cc1ccccc1/N=N/c1ccc(/N=N/c2c(O)ccc3ccccc23)c(C)c1`, the inhibition stood at 0.88%.

On to `COc1cc(C[C@@H](CO[C@@H]2O[C@H](CO)[C@@H](O)[C@H](O)[C@H]2O)[C@H](CO[C@@H]2O[C@H](CO)[C@@H](O)[C@H](O)[C@H]2O)Cc2ccc(O)c(OC)c2)ccc1O`, for which the inhibition is -3.26%.

In the case of `CO/N=C1\C[C@@H](C(=O)NC[C@@H](O)c2ccccc2)N(C(=O)c2ccc(-c3ccccc3C)cc2)C1`, the inhibition stood at -5.99%.

In the case of `O=C(NCc1ccc2c(c1)OCO2)c1c(Cl)cccc1Cl`, the inhibition is 3.64%.

Regarding `Cc1cc(C(=O)N2Cc3cnn(C)c3Nc3ccccc32)ccc1CNC(=O)N1CCC[C@H]1C(=S)N1CCCN(C)CC1`, the inhibition was -1.87%.

As for `Cc1cc(OCC(=O)O)cc(C)c1Cc1ccc(O)c(C(C)C)c1`, the inhibition was -5.84%.

On to `CC1(C)CCC(C)(C)c2cc(NC(=O)c3ccc(C(=O)O)cc3)ccc21`, for which the inhibition was -2.96%.

On to `COC(=O)[C@H](Cc1cccc(C(=N)N)c1)[C@@H](C)NC(=O)c1ccc(-c2cc[n+]([O-])cc2)cc1`, for which the inhibition is -6.46%.

As for `O=C(O)CN1CCN(CC(=O)O)CCN(CC(=O)O)CCN(CC(=O)O)CC1`, the inhibition is -2.86%.

In the case of `CC(C(=O)O)c1ccc(N2Cc3ccccc3C2=O)cc1` (stereo unspecified), the inhibition was found to be 82.1%.

For `O[C@H]1CC[C@H](Nc2nc(-c3ccccc3)nc3[nH]ccc23)CC1`, the inhibition was 2.15%.

With `Cn1ccc2cc3c(cc21)CCN3C(=O)Nc1cccnc1`, the inhibition came out at 69.4%.

Regarding `O=C(O)[C@H]1O[C@H](Oc2cc3oc(-c4ccccc4)cc(=O)c3c(O)c2O)[C@H](O)[C@@H](O)[C@@H]1O`, the inhibition was -2.69%.

For the molecule `CCCC(=O)N1CCCN(c2nc(N)c3cc(OC)c(OC)cc3n2)CC1`, the inhibition amounted to 15.5%.

For the molecule `COc1ccc(C(=O)C2CCN(CC(=O)N(Cc3nc4c(c(=O)[nH]3)COCC4)CC3CC3)CC2)cc1`, the inhibition was determined as -1.1%.

In the case of `CCCCCCCCCCCCCCCC(=O)OC[C@H](COP(=O)([O-])OCC[N+](C)(C)C)OC(=O)CCCCCCCCCCCCCCC`, the inhibition was -0.71%.

Regarding `CCCCCCOc1cc2c(cc1N(C)c1ncc(C(=O)O)cn1)C(C)(C)CCC2(C)C`, the inhibition was 0.82%.

With `CNc1cc(OC)c(C(=O)N[C@@H]2CCN(Cc3ccccc3)[C@@H]2C)cc1Cl.CNc1cc(OC)c(C(=O)N[C@H]2CCN(Cc3ccccc3)[C@H]2C)cc1Cl`, the inhibition is 7.84%.

In the case of `N#CCC1(n2cc(-c3ncnc4[nH]ccc34)cn2)CN(C2CCN(C(=O)c3ccnc(C(F)(F)F)c3F)CC2)C1`, the inhibition turned out to be -4.32%.

Regarding `COc1ccc(CNC(=O)c2sc3nc(C)cc(C)c3c2N)cc1`, the inhibition came out at 13.2%.

Turning to `Oc1cc(O)cc(/C=C/c2ccc(O)c(O)c2)c1`, the inhibition worked out at 74%.

As for `O=C(O)CCCCCCCC(=O)O`, the inhibition was found to be 0.37%.

Consider `O=C1NC(=O)/C(=C/c2ccc3c(c2)OC(F)(F)O3)S1`, for which the inhibition stood at -1.91%.

Regarding `COc1cc2nc(N3CCN(C(=O)C4COc5ccccc5O4)CC3)nc(N)c2cc1OC` (stereo unspecified), the inhibition is -3.15%.

As for `CC(C)Oc1ccc2c(=O)c3cc(C(=O)O)ccc3oc2c1`, the inhibition worked out at 76.3%.

Take `N#Cc1cc(F)cc(-c2nc(-c3ccc(F)cn3)no2)c1`: the inhibition was determined as 42%.

Take `O=C(O)/C=C/c1ccc(O)cc1`: the inhibition amounted to -0.48%.

On to `Cn1cc(C2=C(c3cn(CCCSC(=N)N)c4ccccc34)C(=O)NC2=O)c2ccccc21`, for which the inhibition worked out at -0.14%.

As to `O=C(O)/C=C\c1c[nH]cn1`, the inhibition was -0.7%.

In the case of `c1ccc(-c2n[nH]c3c2oc2ccccc23)cc1`, the inhibition is 70.2%.

Turning to `COc1cccc(/C=N/C=N/c2cccc(OC)c2)c1`, the inhibition is 89.1%.

On to `CN1CCc2c(c3ccccc3n2Cc2ccc(C(=O)NO)cc2)C1`, for which the inhibition is 97%.

For `Nc1c2ccccc2nc2ccccc12`, the inhibition was 4.21%.

Regarding `CCN1C(C)(C)CC(Oc2ccc(C(=O)Nc3ccc(NC(=O)Nc4cc(C(C)(C)C)on4)cc3)nc2)CC1(C)C`, the inhibition is 8.01%.

As for `CC(C)(C)/[N+]([O-])=C/c1ccc(S(=O)(=O)O)cc1S(=O)(=O)O`, the inhibition was determined as -5.01%.

Take `COc1ccc(C(C)=O)c(O)c1`: the inhibition is 0.72%.

Consider `CC(C)[C@H](C(=O)Nc1ccc(C(=O)NO)cc1)c1ccccc1`, for which the inhibition came out at 98%.

For the molecule `CS(=O)(=O)Nc1ccc2oc3c(OC(F)F)ccc(C(=O)Nc4c(Cl)cncc4Cl)c3c2c1`, the inhibition worked out at -3.43%.

Turning to `COc1ccc(/C=C/C(=O)/C=C(O)/C=C/c2ccc(OC)c(OC)c2)cc1OC`, the inhibition was found to be 4.07%.

In the case of `O=C(/C=C/c1ccccc1)NCCO`, the inhibition was 44.6%.

On to `COc1ccccc1C(=O)Nc1cc2c(cc1N1CCCC1)n(C)c(=O)n2C`, for which the inhibition was determined as -4.48%.

As to `O=C(O)C(O)Cc1ccc(O)c(O)c1` (stereo unspecified), the inhibition is 6.01%.

Consider `O=C(O)c1ccccc1Nc1ccc(CCc2ccc(Cl)c(Cl)c2)cc1`, for which the inhibition is -6.85%.

On to `Cc1cc(-c2nc(-c3ccc(OC(F)(F)F)cc3)no2)nn1Cc1ccnc(N2CCN(C3CC3)CC2)c1`, for which the inhibition was -4.46%.

Take `O=C1OC2(c3cc(I)c(O)c(I)c3Oc3c2cc(I)c(O)c3I)c2c(Cl)c(Cl)c(Cl)c(Cl)c21`: the inhibition was 31.9% and 41.8%.

Consider `Cc1nc(C#Cc2ccnc(Cl)c2)c(C)n1-c1ccc(F)cc1`, for which the inhibition was -3.13%.

In the case of `CCCCC1OC(=O)c2ccccc21` (stereo unspecified), the inhibition was 4.45%.

Turning to `O=C(O)c1ccccc1`, the inhibition was 3.92%.

With `COc1ccc(/C=C/C(=O)O)cc1`, the inhibition is -6.98%.

With `COc1ccc(Oc2c(Cl)cnn(C3c4ccccc4-c4ccccc43)c2=O)cc1`, the inhibition is 3.12%.

Regarding `Cn1cc(C2=C(c3ccc(Cl)cc3Cl)C(=O)NC2=O)c2ccccc21`, the inhibition was -3.78%.

On to `CCCn1c(=O)c2[nH]c(-c3cnn(Cc4cccc(C(F)(F)F)c4)c3)nc2n(CC)c1=O`, for which the inhibition is 2.86%.

With `Oc1ccc(OCc2ccccc2)cc1`, the inhibition is 87%.

For the molecule `O=C(/C=C/c1cccc(S(=O)(=O)Nc2ccccc2)c1)NO`, the inhibition came to 97.7%.

`CCN(CC)c1ccc(C(=C2C=CC(=[N+](CC)CC)C=C2)c2ccccc2)cc1`: the inhibition came out at 58.6%.

Regarding `Cc1ccc(O)c(/N=N/c2ccccc2)n1`, the inhibition came out at 99.5%.

The record behind these values is ChEMBL document CHEMBL4808148, “HDAC6 screening dataset using tau-based substrate in an enzymatic assay yields selective inhibitors and activators” (2021).
